Source: PubChem
FUS yeast rescue: suppressors of FUS proteinopathy in yeast; Potency, µM (top dose mostly 76.6 µM), usual class: activators; 0.24% of 390,000 active; S. cerevisiae FUS-expressing, growth rescue, OD600, 24 h;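 also: plate controls were DMSO vehicle for no effect and reference control for full effect; nearly all actives have a fitted effect of over 55% in size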
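S. cerevisiae expressing FUS from galactose induction served as the toxicity model. Growth after 24hr at 30C, read as absorbance at 600 nm, indicates suppression of toxicity; compounds dosed at several concentrations.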
aSyn yeast inh: rescues yeast growth from alpha-synuclein toxicity; Yeast expressing alpha-synuclein, growth rescue, BacTiter-Glo, 24 h; AID 652106; Potency, µM (doses to about 46.1 µM), for inactives: at the highest dose growth rescue (activation), actives largely listed as activators; 0.14% of 370,000 active; also: % of control where 0% means no effect; nearly all actives have a fitted effect of over 65% in size
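Galactose-induced alpha-syn yeast (OD600=0.02, raffinose-pregrown) + pinned cpd, 24 hr, 30 deg C; growth by BacTiter-Glo luminescence. Growth restoration scores as activation.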
Abeta yeast res: compounds reversing amyloid beta toxicity in yeast | yeast expressing A-beta42, growth rescue, OD600, 48 h; response scale: 0% DMSO, 100% iron-clioquinol control | Potency, µM (top dose mostly 46.1 µM), hits mostly activators | 0.063% of 410,000 active | AID 1347071; also: nearly all actives have a fitted effect of over 55% in size
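Yeast growth medium received pinned compounds, then yeast cells expressing toxic A-beta were added; plates incubated at 30 C for 48 hr. Growth read as absorbance at 600 nm, normalized to DMSO and equimolar FeCl3 plus clioquinol controls.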
Mito fusion yeast: blocks mitochondrial division or promotes mitochondrial fusion. S. cerevisiae fusion-defective mutant growth rescue, CellTiterGlo 48 h. Potency, µM (top dose mostly 46.1 µM), inactives show at the top dose growth rescue (activation), hits mostly activators. 0.23% of 320,000 active. AID 485298; also: % of control where 0% means no effect; nearly all actives have a fitted effect of over 45% in size
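S. cerevisiae fusion-defective temperature-sensitive mutants (e.g. fzo1-1, mgm1-5) grown 48 h at 37C in YPEG (ethanol/glycerol non-fermentable) medium with 23 nl compound per well; growth rescue read as CellTiterGlo luminescence.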
TDP43 rescue: rescues yeast growth from TDP-43 toxicity. 1.8% of 410,000 active. Potency, µM (doses to about 46.1 µM), without a hit: at the highest dose growth rescue (activation), most hits filed as activators. TDP-43 expressing yeast growth rescue, BacTiter-Glo, 24 h; also: % of control where 0% means no effect; nearly all actives have a fitted effect of over 50% in size
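Yeast cells expressing TDP-43 under galactose induction are exposed to compounds for 24 hr at 30 deg C. BacTiter-Glo luminescence measures growth, so protective compounds score as activators.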
* hit, by the source's call; i = inactive; ? = inconclusive; . = no result given; ! = repeats disagree; [ ] = dose if it differs, or a comment. Most compounds without a hit are left out; they make up all but 2.2% or so of the library. Calls follow the shape of the dose curve; as a rule, active = well fitted curve in the direction sought with a large enough effect; inconclusive = small, poorly fitted or top-dose-only effect, or another doubt; inactive = no such curve, though single readings can be large; an effect the other way counts as inactive or inconclusive. Potency is read from the fitted curve at half-maximal effect.

SMILES | FUS yeast rescue | aSyn yeast inh | Abeta yeast res | Mito fusion yeast | TDP43 rescue
COC(=O)c1ccc(/C=C/C(=O)O)cc1 | i | -6.6% | i | 1.0% | 35.5µM*
COc1ccc(C(=O)NCC(c2cccnc2)N2CCc3ccccc32)cc1 (stereo not drawn) | i | . | i | . | -30.3%
COc1ccc(OC(C)C(=O)N(C)Cc2nc(-c3ccccc3)no2)cc1 (stereo not drawn) | i | 0.7% | i | -9.4% | ?
Cc1cccc(C)c1Cn1c(C)c(C(=O)NCc2ccc([N+](=O)[O-])cc2)sc1=O | ? | 9.1% | i | . | 11.2µM*
CCNc1nc(NCC)nc(OCCOC(=O)c2ccccc2)n1 | i | -2.0% | i | -1.1% | ?
Cc1ccc(Cl)cc1N1CCN(C(=O)c2cnn(C)c2C2CCN(C(=O)OC(C)(C)C)CC2)CC1 | ? | . | i | . | 22.4µM*
COc1cccc(NC(=O)c2ccc3nc(Cc4ccccc4)oc3c2)c1 | i | . | i | . | 0.0%
COCCNC(=O)C1(C)CCCN(Cc2ccc(OCc3ccccc3)cc2)C1 (stereo not drawn) | i | 3.1% | i | . | 29.9%
Cc1ccccc1S(=O)(=O)NC(=O)C1(C)CCN1C(=O)c1ccccc1CCc1ccccc1 (stereo not drawn) | ? | -9.5% | i | . | 35.5µM*
COc1cccc(CNC(=O)c2cccc(Br)c2)c1 | i | -20.1% | i | -0.4% | 22.4µM*
CCOC(=O)c1c(NC(=S)Nc2ccc(Cl)cc2)sc(C)c1C | . | -8.8% | i | -8.9% | 17.2%
CCOc1ccc(NC(=O)CSc2oc(-c3cccs3)nc2S(=O)(=O)c2ccc(C)cc2)cc1 | i | . | i | . | 0.2%
O=C(COC(=O)/C=C/c1ccc(Cl)cc1)NC1CC1 | i | -0.1% | i | . | 35.5µM*
Fc1ccc(-c2nc3ccc(Br)cn3c2Cc2cccc(Cl)c2)cc1 | i | 4.3% | i | . | 35.5µM*
O=C(NCC(c1cccnc1)N1CCc2ccccc2C1)C(=O)Nc1ccccc1F (stereo not drawn) | i | . | i | . | 6.6%
O=C(Cn1nc2c(cc1=O)CCCC2)Nc1ccccc1C(F)(F)F | i | . | i | . | 19.6%
COc1cccc(-c2nc(NC(C)C)c3ccccc3n2)c1O | i | -1.7% | i | 8.2% | 20µM*
N/C(=N\OC(=O)c1ccc(Cl)c(Cl)c1)c1cccc(CSc2ccccn2)c1 | i | -49.4% | i | 2.1% | 11.2µM*
CC(=O)N1CCCc2cc(S(=O)(=O)N3CCCC(C(=O)Nc4cc(Cl)ccc4C)C3)ccc21 (stereo not drawn) | i | . | i | . | -10.9%
Cc1c(C(=O)N(C)Cc2ccccc2)sc2nc(-c3ccc(F)cc3)cn12 | ? | . | i | . | 22.4µM*
Cc1nc2ccccn2c1C(=O)/C=C/c1cccc([N+](=O)[O-])c1 | i | -4.7% | i | 1.6% | 2.51µM*
COc1ccc([C@H]2CC(=O)C=C(c3ccc(OC)cc3OC)C2)cc1 | ? | 11.9% | i | ? | 0.0%
COc1ccc(-c2csc(C(NC(C)=O)c3ccc(F)c(F)c3)n2)cn1 (stereo not drawn) | i | 11.5% | i | . | 35.5µM*
COc1ccccc1CNC(=O)c1oc2c(c1C)-c1nn(Cc3ccc(Cl)cc3)cc1CC2 | ? | . | i | . | 5.6%
CC1(C(=O)NCc2ccc3c(c2)OCO3)CCN1C(=O)C1(c2ccc(Cl)cc2)CC1 (stereo not drawn) | i | 8.0% | i | . | 25.1µM*
SMILES | FUS yeast rescue | aSyn yeast inh | Abeta yeast res | Mito fusion yeast | TDP43 rescue
Cc1ccccc1OCCCCc1c(C)n[nH]c1C | i | -1.9% | i | 7.7% | -0.3%
Cc1ccc(NC(=S)NC(=O)C2CCCC2)cc1C | i | -22.6% | 8.91µM* | -2.6% | 24.7%
Cc1cccc2sc(N(Cc3cccnc3)C(=O)COc3ccccc3)nc12 | i | . | i | . | 11.2µM*
CC1CCN(c2c([N+](=O)[O-])nn(-c3ccc4c(c3)OCCO4)[n+]2[O-])CC1 | ? | 15.5% | i | ? | 12.6µM*
O=C(C[n+]1cc(Br)cc2ccccc21)c1ccc(O)c(O)c1 | . | -3.2% | . | . | .
Cc1ccccc1NC(=O)C(C)OC(=O)C1CC(=O)N(Cc2ccco2)C1 (stereo not drawn) | i | -1.4% | i | -3.1% | -13.8%
CCOC(=O)c1c(N2C(=O)CC(Sc3ccccc3C(=O)O)C2=O)sc(C)c1C (stereo not drawn) | i | 8.6% | ? | -6.6% | 14.1µM*
CC1=C(C(=O)N2CCOCC2)CC(CC(=O)NC2CCCCC2)C(=O)N1Cc1ccc(C(C)(C)C)cc1 (stereo not drawn) | i | 3.55µM* | i | . | ?
Cn1nc(C(C)(C)C)cc1NC(=O)C1(C)CCN1C(=O)C1(c2ccccc2)CCCC1 (stereo not drawn) | i | 14.1% | i | . | 35.5µM*
O=C(Oc1ccc2ccc(O)cc2c1)C1CCCCC1 | i | -4.2% | i | 8.8% | 22.4µM*
Cc1ccc(Cl)cc1NC(=O)c1sc(-n2nc(C)c(Cc3ccc4c(c3)OCO4)c2C)nc1C | i | . | i | . | -8.8%
CC1Cc2ccccc2C[N+]1(C)CC(=O)c1ccc(I)cc1 (stereo not drawn) | . | -4.6% | . | . | .
CCc1ccc([C@H]2C(C(=O)O)=C[C@@H](C(C)(C)C)N2S(=O)(=O)c2ccc(C)cc2)cc1 | i | -14.4% | i | . | 14.1µM*
CCCCOC(=O)Nc1cccc(C(C)=O)c1 | i | -0.3% | i | -7.7% | 11.2µM*
Cc1ccc(Cl)cc1NC(=O)c1cc2c(=O)n3cccc(C)c3nc2n1C | i | . | i | . | ?
Cc1ccc(C)c(Cn2c(=O)n(Cc3ccccc3)c(=O)c3sc4ccccc4c32)c1 | i | . | i | . | 12.3%
Cc1cc(C)c(C)c(S(=O)(=O)ON2C(=O)c3ccccc3C2=O)c1C | . | 15.8% | i | 0.7% | 5.62µM*
COc1ccc(F)cc1-c1cc(NC(C)=O)c2ncc(-c3cccc(C(F)(F)F)c3)n2c1 | ? | ? | ? | . | 22.4µM*
COC(=O)c1cccc(NC(=O)c2ccc(OC)c(Cl)c2)c1 | i | 1.6% | i | -2.0% | 11.2µM*
O=C1C2C3C=CC(C3=C(c3ccccc3)c3ccccc3)C2C(=O)N1CCO (stereo not drawn) | i | 15.3% | i | -2.1% | 20µM*
CC(=O)NC(c1cccc(F)c1)c1nc(-c2cccc(C(C)C)c2)cs1 (stereo not drawn) | ? | ? | i | . | 25.1µM*
O=C(c1ccccc1)N1CCN=C1SCc1ccc([N+](=O)[O-])cc1 | i | 2.1% | i | 2.5% | 10µM*
CCOC(=O)c1c(C)[nH]c(O)c1C=Nc1ccc(Cl)cc1 | i | -2.7% | i | 8.6% | 9.5%
S=C(Nc1cccc(Br)c1)c1ccccc1 | i | -10.5% | ? | ? | 12.6µM*
OC(c1ccccc1)c1nc(/C=C/c2ccccc2)cs1 (stereo not drawn) | i | 25.5% | i | . | 14.1µM*
COc1ccc(CCNC(=O)c2oc3ccc(OC)cc3c2C)cc1 | i | -6.1% | i | -1.0% | 3.98µM*
